Source: the supplement of paper PMC12669032

Key:
Assay in all cases: growth AUC relative to DMSO control (median of replicates) (fraction); higher = more growth (less inhibition), active = hit call of the paper
Conditions in all cases: 20 µM; 24 h;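 active = AUC reduced over 20% with Padj below 0.05 in at least 2 of 3 replicates; inactive = otherwise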
Akkermansia muciniphila = test system: Akkermansia muciniphila
Summary of the method: (§1)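 Gut bacteria were grown singly in mGAM at 37 °C without oxygen, from OD600 0.05, alongside 20 µM compound in 1% DMSO, and OD600 was read each hour for 24 h. Area under the growth curve was normalised to the median of solvent-only wells per plate, or to row and column medians on the industrial chemical plate. The minimum OD was set to 0 beforehand, and the reported value is the median of three biological replicates grown on separate days.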

Bacteroides caccae = test system: Bacteroides caccae
Summary of the method: as §1

Bacteroides clarus = test system: Bacteroides clarus
Summary of the method: as §1

Bacteroides dorei = test system: Bacteroides dorei
Summary of the method: as §1

Bacteroides stercoris = test system: Bacteroides stercoris
Summary of the method: as §1

[1] = test system: Bacteroides thetaiotaomicron
Summary of the method: as §1

Bacteroides uniformis = test system: Bacteroides uniformis
Summary of the method: as §1

[2] = test system: Bifidobacterium longum subsp. longum
Summary of the method: as §1

Clostridium difficile = test system: Clostridium difficile
Summary of the method: as §1

Collinsella aerofaciens = test system: Collinsella aerofaciens
Summary of the method: as §1

Coprococcus comes = test system: Coprococcus comes
Summary of the method: as §1

Escherichia coli ED1a = test system: Escherichia coli ED1a
Summary of the method: as §1

Escherichia coli IAI1 = test system: Escherichia coli IAI1
Summary of the method: as §1

Eubacterium rectale = test system: Eubacterium rectale
Summary of the method: as §1

[3] = test system: Fusobacterium nucleatum subsp. animalis
Summary of the method: as §1

Lactobacillus gasseri = test system: Lactobacillus gasseri
Summary of the method: as §1

Lactobacillus paracasei = test system: Lactobacillus paracasei
Summary of the method: as §1

Odoribacter splanchnicus = test system: Odoribacter splanchnicus
Summary of the method: as §1

[4] = test system: Parabacteroides distasonis
Summary of the method: as §1

Parabacteroides merdae = test system: Parabacteroides merdae
Summary of the method: as §1

Measured: growth AUC

Br[C@@H]1CC[C@H](Br)[C@H](Br)CC[C@@H](Br)[C@@H](Br)CC[C@H]1Br
active: Bacteroides stercoris 0.528 | Eubacterium rectale 0.773 | [4] 0.232 | Parabacteroides merdae 0.351
inactive: Akkermansia muciniphila 1 | Bacteroides caccae 1.01 | Bacteroides clarus 0.901 | Bacteroides dorei 0.999 | [1] 1.01 | Bacteroides uniformis 1.01 | [2] 0.919 | Clostridium difficile 1.02 | Collinsella aerofaciens 1 | Coprococcus comes 1.05 | Escherichia coli ED1a 0.985 | Escherichia coli IAI1 1 | [3] 0.974 | Lactobacillus gasseri 0.789 | Lactobacillus paracasei 0.976 | Odoribacter splanchnicus 1.08

CNC(=O)/C(=N/OC)c1ccccc1COc1cc(C)ccc1C
inactive: Akkermansia muciniphila 0.923 | Bacteroides caccae 1 | Bacteroides clarus 0.94 | Bacteroides dorei 1.01 | Bacteroides stercoris 1.01 | [1] 0.946 | Bacteroides uniformis 0.962 | [2] 0.972 | Clostridium difficile 0.987 | Collinsella aerofaciens 0.968 | Coprococcus comes 0.974 | Escherichia coli ED1a 1.01 | Escherichia coli IAI1 1 | Eubacterium rectale 0.92 | [3] 0.931 | Lactobacillus gasseri 1.01 | Lactobacillus paracasei 1.01 | Odoribacter splanchnicus 0.981 | [4] 0.92 | Parabacteroides merdae 0.926

CCOc1ccc(NC(=O)OC(C)C)cc1OCC
active: Odoribacter splanchnicus 0.722
inactive: Akkermansia muciniphila 1.08 | Bacteroides caccae 0.95 | Bacteroides clarus 1.02 | Bacteroides dorei 0.928 | Bacteroides stercoris 1.2 | [1] 0.844 | Bacteroides uniformis 0.938 | [2] 1.05 | Clostridium difficile 0.971 | Collinsella aerofaciens 0.974 | Coprococcus comes 0.942 | Escherichia coli ED1a 1.01 | Escherichia coli IAI1 1.04 | Eubacterium rectale 1.21 | [3] 1.09 | Lactobacillus gasseri 0.99 | Lactobacillus paracasei 0.835 | [4] 0.989 | Parabacteroides merdae 0.998

O=S(Cc1ccc(Cl)cc1)c1ccc(Cl)cc1 (stereo not given)
inactive: Akkermansia muciniphila 0.934 | Bacteroides caccae 0.961 | Bacteroides clarus 0.978 | Bacteroides dorei 0.986 | Bacteroides stercoris 0.964 | [1] 0.946 | Bacteroides uniformis 0.983 | [2] 1.05 | Clostridium difficile 0.977 | Collinsella aerofaciens 0.972 | Coprococcus comes 1 | Escherichia coli ED1a 0.986 | Escherichia coli IAI1 0.981 | Eubacterium rectale 1.09 | [3] 0.94 | Lactobacillus gasseri 0.899 | Lactobacillus paracasei 1.24 | Odoribacter splanchnicus 1.01 | [4] 0.947 | Parabacteroides merdae 1

COc1nc(N)nc(NC(C)(C)C)n1
inactive: Akkermansia muciniphila 1.01 | Bacteroides caccae 0.996 | Bacteroides clarus 0.965 | Bacteroides dorei 1.03 | Bacteroides stercoris 0.967 | [1] 1.01 | Bacteroides uniformis 1 | [2] 1.01 | Clostridium difficile 0.98 | Collinsella aerofaciens 0.959 | Coprococcus comes 1.03 | Escherichia coli ED1a 1 | Escherichia coli IAI1 0.98 | Eubacterium rectale 0.976 | [3] 0.964 | Lactobacillus gasseri 0.933 | Lactobacillus paracasei 1.02 | Odoribacter splanchnicus 1.07 | [4] 1 | Parabacteroides merdae 1.02

NC(=O)c1nn(-c2c(Cl)cc(C(F)(F)F)cc2Cl)c(N)c1S(=O)C(F)(F)F (stereo not given)
inactive: Akkermansia muciniphila 0.886 | Bacteroides caccae 0.973 | Bacteroides clarus 0.953 | Bacteroides dorei 0.995 | Bacteroides stercoris 0.965 | [1] 0.972 | Bacteroides uniformis 0.977 | [2] 0.976 | Clostridium difficile 1 | Collinsella aerofaciens 0.985 | Coprococcus comes 0.958 | Escherichia coli ED1a 0.964 | Escherichia coli IAI1 0.983 | Eubacterium rectale 1.07 | [3] 0.945 | Lactobacillus gasseri 0.937 | Lactobacillus paracasei 0.982 | Odoribacter splanchnicus 0.948 | [4] 1.02 | Parabacteroides merdae 0.962

CC(C)CNC(=O)N1CCNC1=O
inactive: Akkermansia muciniphila 1.09 | Bacteroides caccae 0.975 | Bacteroides clarus 1.02 | Bacteroides dorei 0.96 | Bacteroides stercoris 1.18 | [1] 1.02 | Bacteroides uniformis 1.02 | [2] 1.04 | Clostridium difficile 1.04 | Collinsella aerofaciens 1.08 | Coprococcus comes 1.01 | Escherichia coli ED1a 1.02 | Escherichia coli IAI1 1.02 | Eubacterium rectale 1.02 | [3] 1.07 | Lactobacillus gasseri 1.05 | Lactobacillus paracasei 1.04 | Odoribacter splanchnicus 1.06 | [4] 0.956 | Parabacteroides merdae 1.01

Cn1cc(C(=O)Nc2ccc(F)cc2-c2ccc(Cl)c(Cl)c2)c(C(F)F)n1
inactive: Akkermansia muciniphila 0.929 | Bacteroides caccae 0.901 | Bacteroides clarus 0.849 | Bacteroides dorei 0.949 | Bacteroides stercoris 0.826 | [1] 0.872 | Bacteroides uniformis 0.911 | [2] 0.991 | Clostridium difficile 0.983 | Collinsella aerofaciens 0.991 | Coprococcus comes 0.921 | Escherichia coli ED1a 1.01 | Escherichia coli IAI1 0.997 | Eubacterium rectale 0.953 | [3] 0.944 | Lactobacillus gasseri 0.881 | Lactobacillus paracasei 0.968 | Odoribacter splanchnicus 0.865 | Parabacteroides merdae 0.892
active: [4] 0.741

CCc1cccc(C)c1N(C(=O)CS(=O)(=O)[O-])C(C)COC.[Na+] (stereo not given)
inactive: Akkermansia muciniphila 1.08 | Bacteroides caccae 0.952 | Bacteroides clarus 0.987 | Bacteroides dorei 0.91 | Bacteroides stercoris 0.951 | Bacteroides uniformis 0.993 | [2] 0.954 | Clostridium difficile 0.991 | Collinsella aerofaciens 0.923 | Coprococcus comes 0.948 | Escherichia coli ED1a 0.954 | Escherichia coli IAI1 0.941 | Eubacterium rectale 1.05 | [3] 0.881 | Lactobacillus gasseri 0.91 | Lactobacillus paracasei 1.02 | Odoribacter splanchnicus 0.908 | [4] 0.925 | Parabacteroides merdae 0.941
active: [1] 0.727

NC(=O)c1c(Cl)cccc1Cl
inactive: Akkermansia muciniphila 0.966 | Bacteroides caccae 0.94 | Bacteroides clarus 1 | Bacteroides dorei 1.01 | Bacteroides stercoris 1.06 | [1] 0.998 | Bacteroides uniformis 0.978 | [2] 1 | Clostridium difficile 0.98 | Collinsella aerofaciens 0.974 | Coprococcus comes 0.984 | Escherichia coli ED1a 1.01 | Escherichia coli IAI1 0.983 | Eubacterium rectale 1.09 | [3] 1.1 | Lactobacillus gasseri 0.917 | Lactobacillus paracasei 1.03 | Odoribacter splanchnicus 1.07 | [4] 0.99 | Parabacteroides merdae 0.996

CSC(=O)c1cccc2nnsc12
inactive: Akkermansia muciniphila 0.851 | Bacteroides caccae 1.04 | Bacteroides clarus 0.997 | Bacteroides dorei 0.978 | Bacteroides stercoris 1.07 | [1] 0.961 | Bacteroides uniformis 1 | [2] 1.04 | Clostridium difficile 1 | Collinsella aerofaciens 1.01 | Coprococcus comes 1.01 | Escherichia coli ED1a 0.994 | Escherichia coli IAI1 0.981 | Eubacterium rectale 1.03 | [3] 1.12 | Lactobacillus gasseri 0.934 | Lactobacillus paracasei 0.953 | Odoribacter splanchnicus 1.01 | [4] 0.921 | Parabacteroides merdae 1.01

CS(=O)(=O)c1ccc(C(=O)O)c(N)c1
inactive: Akkermansia muciniphila 1.13 | Bacteroides caccae 0.993 | Bacteroides clarus 1.01 | Bacteroides dorei 1.02 | Bacteroides stercoris 1.03 | [1] 0.994 | Bacteroides uniformis 1.03 | [2] 1 | Clostridium difficile 1.03 | Collinsella aerofaciens 1.03 | Coprococcus comes 1.05 | Escherichia coli ED1a 1.02 | Escherichia coli IAI1 1.01 | Eubacterium rectale 1.05 | [3] 1.08 | Lactobacillus gasseri 1.13 | Lactobacillus paracasei 1 | Odoribacter splanchnicus 1.02 | [4] 1.04 | Parabacteroides merdae 1.01

Nc1ccc(O)cc1
inactive: Akkermansia muciniphila 0.951 | Bacteroides caccae 1 | Bacteroides clarus 1.01 | Bacteroides dorei 0.998 | Bacteroides stercoris 1.11 | [1] 1.01 | Bacteroides uniformis 1.03 | [2] 0.921 | Clostridium difficile 1.01 | Collinsella aerofaciens 1.01 | Coprococcus comes 1.01 | Escherichia coli ED1a 1.06 | Escherichia coli IAI1 1.01 | Eubacterium rectale 1.12 | [3] 1.12 | Lactobacillus gasseri 1.08 | Lactobacillus paracasei 1.08 | Odoribacter splanchnicus 1.05 | [4] 0.954 | Parabacteroides merdae 1.04

CCOC(=O)C(C)Oc1ccc(Oc2nc3ccc(Cl)cc3o2)cc1 (racemic)
inactive: Akkermansia muciniphila 1.1 | Bacteroides caccae 0.973 | Bacteroides clarus 0.96 | Bacteroides dorei 0.94 | Bacteroides stercoris 0.898 | [1] 0.971 | Bacteroides uniformis 0.981 | [2] 0.989 | Clostridium difficile 1.01 | Collinsella aerofaciens 0.947 | Coprococcus comes 0.993 | Escherichia coli ED1a 0.967 | Escherichia coli IAI1 0.949 | Eubacterium rectale 0.987 | [3] 0.929 | Lactobacillus gasseri 0.91 | Lactobacillus paracasei 0.97 | Odoribacter splanchnicus 1.01 | [4] 0.824 | Parabacteroides merdae 0.969

COC(=O)CSc1cc(N=c2sc(=O)n3n2CCCC3)c(F)cc1Cl
inactive: Akkermansia muciniphila 1.11 | Bacteroides caccae 1 | Bacteroides clarus 0.999 | Bacteroides dorei 0.945 | Bacteroides stercoris 1.04 | [1] 0.94 | Bacteroides uniformis 0.988 | [2] 0.985 | Clostridium difficile 0.982 | Collinsella aerofaciens 1.01 | Coprococcus comes 0.999 | Escherichia coli ED1a 1.02 | Escherichia coli IAI1 0.963 | Eubacterium rectale 1.12 | [3] 1.03 | Lactobacillus gasseri 0.862 | Lactobacillus paracasei 0.974 | Odoribacter splanchnicus 1.01 | [4] 0.796 | Parabacteroides merdae 0.967

O=C(NC(=O)c1c(F)cccc1F)Nc1cc(C(F)(F)F)cc(C(F)(F)F)c1Cl
inactive: Akkermansia muciniphila 0.695 | Bacteroides caccae 0.852 | Bacteroides clarus 0.867 | Bacteroides dorei 0.982 | Bacteroides stercoris 0.849 | [1] 0.96 | Bacteroides uniformis 0.96 | [2] 0.819 | Clostridium difficile 1.02 | Collinsella aerofaciens 1.02 | Coprococcus comes 0.932 | Escherichia coli ED1a 0.949 | Escherichia coli IAI1 0.971 | Eubacterium rectale 0.941 | [3] 0.989 | Lactobacillus gasseri 1.33 | Lactobacillus paracasei 0.861 | Odoribacter splanchnicus 0.936 | [4] 0.948 | Parabacteroides merdae 0.951
